Source: PubChem (National Center for Advancing Translational Sciences (NCATS))
TRb SRC2 PPI = inhibitors of human thyroid hormone receptor beta-SRC2 interaction; P10828; TRbeta-SRC2 peptide binding, fluorescence polarization; receptor liganded with 1 µM T3; Potency, µM (titrated, usually from 106 µM), without a hit: top-dose activity change, negative = inhibition, hits mostly inhibitors; hit rate 0.065% among 280,000; active = well fitted inhibition curve with a large enough effect; inconclusive = small, poorly fitted or top-dose-only effect, or effect the other way;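 note: potency is the fitted concentration of half-maximal effect; plate controls were bound peptide for no effect and peptide without receptor for full effect; nearly all actives have a fitted effect of over 50% in size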
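Binding of a 20-amino-acid Texas Red SRC2 peptide (20 nM) to TRb ligand-binding domain (0.6 uM) with agonist T3 at 1 uM was followed by fluorescence polarization after a 5 hr room-temperature incubation.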
TexasRed fluor = Texas Red fluorescence interference in TRb-SRC2 counter-screen. hit rate 0.29% among 280,000. TRb/SRC2 Texas Red total fluorescence interference. AID 1479. Potency, µM (titrated, usually from 106 µM), for inactives: at the top dose fluorescence change, negative = quenching; active = well fitted curve in either direction with a large enough effect; inconclusive = small, poorly fitted or top-dose-only effect; note: potency is the fitted concentration of half-maximal effect
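Human TRb ligand-binding domain at 0.6 uM with 20 nM Texas Red SRC2 peptide in Tris buffer containing 1 uM T3 and 5% DMSO, incubated with compound 5 h at ambient temperature. Total fluorescence (555/632 nm) calculated as parallel + 2 × perpendicular.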
Coupling enz = counter-screen for Giardia aldolase inhibitors: coupling enzyme system | coupling enzyme system counterscreen, AmpLite Red fluorescence | activity change, negative = inhibition, % at 58.2 µM, hits read low | hit rate 0.67% among 290,000 | AID 2472; in the data active = activity change below about -30%
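Counterscreen lacking aldolase: glyceraldehyde-3-phosphate coupling-enzyme reagent preincubated 10 min at RT with compound (at 57.5 uM final), then substrate/coupling system with AmpLite Red added; fluorescence read at 525/598 nm after 20 min RT.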
GoLoco inh red = inhibitors of human Gai1-RGS12 GoLoco interaction (red fluorophore) | P63096 | Gai1:RGS12 GoLoco peptide FP, rhodamine, 10 min | Potency, µM (titrated, usually from 61.6 µM), for the others: at the highest dose activity, negative = inhibition, hits mostly inhibitors | hit rate 0.44% among 230,000; active = well fitted inhibition curve with a large enough effect, not every such curve was filed as active; inactive = no such curve, though single readings can be large or run the other way; note: potency is the fitted concentration of half-maximal effect; nearly all actives have a fitted effect of over 30% in size
Target sequence (P63096 whole entry, looked up): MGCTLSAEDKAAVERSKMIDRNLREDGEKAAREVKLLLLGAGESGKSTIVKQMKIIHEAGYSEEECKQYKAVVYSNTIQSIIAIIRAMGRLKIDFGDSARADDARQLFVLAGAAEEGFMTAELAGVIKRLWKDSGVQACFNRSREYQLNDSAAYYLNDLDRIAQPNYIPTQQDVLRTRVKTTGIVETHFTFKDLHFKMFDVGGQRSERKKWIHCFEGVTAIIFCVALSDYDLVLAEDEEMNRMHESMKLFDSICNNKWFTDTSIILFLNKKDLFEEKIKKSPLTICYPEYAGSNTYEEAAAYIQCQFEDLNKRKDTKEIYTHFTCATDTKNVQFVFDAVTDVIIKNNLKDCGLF
* hit, by the source's call; ? = inconclusive; · = no result shown; ! = a repeat was not active; [ ] = remark or other dose. Only some compounds are listed: those with a hit (about 0.93% of all), similar ones and a draw of the others. Unless noted, % is set by controls: 0 for no effect and ±100 for the full control effect.

SMILES | TRb SRC2 PPI | TexasRed fluor | Coupling enz | GoLoco inh red
CO[C@H]1C=CO[C@@]2(C)Oc3c(C)c(O)c4c(O)c(c(C=NN5CCN(C)CC5)c(O)c4c3C2=O)NC(=O)C(C)=CC=C[C@H](C)[C@H](O)[C@@H](C)[C@@H](O)[C@@H](C)[C@H](OC(C)=O)[C@@H]1C | 2% | -13% | -51* | 31%
CC(C)(C)c1ccc(N2C[C@@H](COc3ccc(C(=O)O)cc3)CC2=O)cc1 | -2% | 0% | -1 | ·
COC(=O)c1ccc(NC(=O)CC2C(=O)N(c3ccc(Cl)cc3)C(=O)N2Cc2ccco2)cc1 (configuration not stated) | 6% | -1% | · | ·
O=C(Oc1ccccc1)N1CCC2(CC1)CCN(c1ccncc1)CC2 | · | · | 3 | 2.8µM*
Cc1cc(C(=O)Nc2nnc(C(F)(F)F)s2)cs1 | -5% | -2% | -35* | 2%
CCCCc1ccc(-n2nc3cc(Cl)c(NC(=O)c4ccc(OC)cc4)cc3n2)cc1 | 2% | -5% | · | ·
Cc1oc2ccc(O)c(CN3CCCC3)c2c1C(=O)Nc1ccc(C(C)C)cc1 | -4% | 4% | · | ·
C=CCNC1=C2C[C@@H](C)C[C@H](OC)[C@H](O)[C@@H](C)/C=C(\C)[C@H](OC(N)=O)[C@@H](OC)/C=C/C=C(\C)C(=O)NC(=CC1=O)C2=O | 11%[11.2 µM] | 1%[11.2 µM] | -26 | -1%[14.2 µM]
CC(COc1ccc(C(C)(C)C)cc1)OS(=O)OCCCl (configuration not stated) | -1%[201 µM] | 0%[201 µM] | · | ·
O=C(CSc1nc(=O)[nH]c2c1CCC2)Nc1cc(C(F)(F)F)ccc1Cl | -29% | ? | · | ·
Cc1cccc(NC(=O)CSc2nc(C)cc(C)c2C(=O)Nc2ccc(Cl)cc2)c1 | 2% | 6% | · | ·
Cc1nc2ccc(N=NN(C)C)cc2[nH]1 | 8% | -5% | -35* | -3%
O=C(O)c1ccc(N2C(=O)/C(=C/c3ccc(-c4ccc([N+](=O)[O-])cc4)o3)C=C2c2ccccc2)cc1 | 13% | 35µM*[fluorescent] | 5 | 41%
CCOC(=O)C1CCN(C(=O)c2cc(COc3ccc(OC)c4ccccc34)on2)CC1 | · | · | -37* | ·
CCCCCCC(C)(C)S | -1%[201 µM] | -6%[201 µM] | · | ·
COc1ccc(N2CCN(CCCNC(=O)c3cnn(-c4ccc(C)cc4)c3-n3cccc3)CC2)cc1 | 8% | -2% | · | ·
Cc1ccc(NC(=O)C2CCCN(S(=O)(=O)c3cccs3)C2)c(C)c1 (configuration not stated) | -1% | 1% | · | ·
COC(=O)C1CCN(C(=O)COc2cc3sc(C)nc3c3sccc23)CC1 | -5% | -5% | -2 | 0%
Cc1nnc(Sc2cc(NCCCO)c([N+](=O)[O-])c3nonc23)s1 | 2% | -4% | -36* | 7.9µM*
C/C=C1\COC(C(=O)NCc2ccccn2)(C(F)(F)F)C=C1C=C(C)C (configuration not stated) | -3% | 0% | 2 | ·
Cc1nc2ccc(Cc3ccc4nc(C)[nH]c4c3)cc2[nH]1 | -8% | -1% | 2 | 0%
COCCN=c1scc(-c2cccs2)n1/N=C/c1ccc(O)c(O)c1O | -5% | 1% | -33* | ·
CNc1nc(=O)n(C2CCC(O)CC2)c(=O)n1C (configuration not stated) | 2%[201 µM] | -1%[201 µM] | · | ·
Cc1cc(C)n(-c2ncc3c(n2)N(CCO)CCOC3=O)n1 | 0% | -4% | 1 | 4%
COc1ccc2nc3cccc(OC)c3nc2c1 | ? | -12% | -39* | 3%
SMILES | TRb SRC2 PPI | TexasRed fluor | Coupling enz | GoLoco inh red
Cc1ccc2c(=O)cc(C(=O)Nc3c(C(=O)Nc4cccc(Cl)c4)oc4ccccc34)oc2c1 | 4% | -9% | · | ·
COc1ccc(C)cc1S(=O)(=O)NCC(c1cccs1)S(=O)(=O)c1ccc(C)cc1 (configuration not stated) | -4% | 1% | · | ·
Oc1ccc2ccccc2c1C=NC1CCCCC1 | 5% | -4% | -24 | -2%
CN=C1C([N+](=O)[O-])=CC=C2C1=NC1(CCCCC1)N2O | 5% | -3% | -45* | 5%
CCOc1ccccc1NC(=O)Cc1coc2c(C)c(C)ccc12 | -12%[53 µM] | 35µM*[quencher] | · | ·
O=C(Nc1sc2c(c1C(=O)NCc1ccccc1)CCCC2)c1cc(=O)c2cc(Cl)ccc2o1 | 8% | -13% | · | ·
Cc1noc(/C=C/c2ccco2)c1S(=O)(=O)N1CCC(C(=O)Nc2ccc(F)cc2F)CC1 | 3% | -1% | · | ·
CC1(OC(=O)C2CCCC2)C(=O)C=C2C=C(c3ccsc3)N(C3CCCCC3)C=C2C1=O (configuration not stated) | 8%[11.2 µM] | 1%[11.2 µM] | -18 | 6%[14.2 µM]
CC(=O)c1cccc(NC(=O)CCc2c(C)nc3c(-c4ccc(F)cc4)c(C)nn3c2C)c1 | -3% | ? | · | ·
c1ccc(OCCSc2nnc3sc4ccccc4n23)cc1 | -2% | 1% | -39* | 6%
CCOC(=O)c1c(C)oc2c1c(C=NCc1ccccn1)c(O)c1ccccc12 | 0% | 0% | -53* | 4%
CCOc1ccccc1N1CCN(S(=O)(=O)c2ccc(C3CCCCC3)cc2)CC1 | 8% | -1% | · | ·
C=CCNC1=C(Cl)C(=O)c2ccccc2C1=O | -8% | -5% | -35* | 18%
O=c1[nH]c2ccc(NCc3ccc(-c4ccccc4)o3)cc2[nH]1 | -9% | -1% | · | ·
COc1ccc(-n2nnnc2SCC(=O)c2ccc(O)c(O)c2)cc1 | 5% | -2% | 1 | 1%
COc1ccccc1NC1=C(N2CCCCC2)C(=O)c2ccccc2C1=O | 2% | 3% | -51* | -11%
